Test [1] concerns the target Rho-associated protein kinase 1 (Homo sapiens) (UniProt Q13464). The following applies: at 1 µM.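 Further: reported values are mean percent inhibition of ROCK1.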
For test [2], the target named is Rho-associated protein kinase 2 (Homo sapiens) (UniProt O75116). Particulars: at 0.1 µM.
Test [3] shares this target. The following applies: at 1 µM.
For test [4], the target named is Ribosomal protein S6 kinase alpha-1 (Homo sapiens) (UniProt Q15418). Particulars: at 0.1 µM.
The target is the same in test [5]. Particulars: at 1 µM.
Test [6] concerns the target Ribosomal protein S6 kinase alpha-3 (Homo sapiens) (UniProt P51812). Particulars: at 0.1 µM.
For test [7] the target is unchanged. Particulars: at 1 µM.
Test [8] concerns the target Ribosomal protein S6 kinase alpha-2 (Homo sapiens) (UniProt Q15349). The following applies: at 0.1 µM.
Test [9] shares this target. The following applies: at 1 µM.
The target in test [10] is Ribosomal protein S6 kinase alpha-6 (Homo sapiens) (UniProt Q9UK32). The following applies: at 0.1 µM.
For test [11] the target is unchanged. The following applies: at 1 µM.
For test [12], the target named is T1, Serine/threonine-protein kinase Sgk1 (Homo sapiens) (UniProt O00141).
T1 sequence (whole entry): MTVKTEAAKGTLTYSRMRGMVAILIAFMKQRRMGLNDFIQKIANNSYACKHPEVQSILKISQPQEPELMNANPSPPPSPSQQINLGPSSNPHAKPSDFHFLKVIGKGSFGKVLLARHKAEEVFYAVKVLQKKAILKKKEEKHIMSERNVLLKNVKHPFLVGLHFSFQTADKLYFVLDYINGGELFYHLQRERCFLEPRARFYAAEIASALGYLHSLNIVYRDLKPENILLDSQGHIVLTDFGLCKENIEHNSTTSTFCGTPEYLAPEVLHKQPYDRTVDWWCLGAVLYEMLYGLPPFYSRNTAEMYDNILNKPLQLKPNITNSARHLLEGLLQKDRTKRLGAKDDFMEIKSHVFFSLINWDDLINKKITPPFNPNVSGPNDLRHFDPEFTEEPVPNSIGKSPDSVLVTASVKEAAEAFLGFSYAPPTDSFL
Particulars: at 0.1 µM.

Test [13] has as its target T1, Serine/threonine-protein kinase Sgk1 (Homo sapiens). The following applies: at 1 µM.
The target in test [14] is T2, Serine/threonine-protein kinase Sgk2 (Homo sapiens) (UniProt Q9HBY8).
T2 sequence (whole entry): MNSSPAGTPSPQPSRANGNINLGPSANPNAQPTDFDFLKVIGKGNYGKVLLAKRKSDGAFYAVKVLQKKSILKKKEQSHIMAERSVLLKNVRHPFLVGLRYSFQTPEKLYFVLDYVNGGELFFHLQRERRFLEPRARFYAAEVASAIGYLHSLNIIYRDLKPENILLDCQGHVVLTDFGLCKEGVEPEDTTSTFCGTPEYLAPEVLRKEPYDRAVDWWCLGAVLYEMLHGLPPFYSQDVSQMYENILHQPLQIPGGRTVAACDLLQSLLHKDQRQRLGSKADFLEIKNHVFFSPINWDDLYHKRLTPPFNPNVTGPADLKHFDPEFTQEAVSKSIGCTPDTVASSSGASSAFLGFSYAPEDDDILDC
Particulars: at 0.1 µM.

Test [15] addresses T2, Serine/threonine-protein kinase Sgk2 (Homo sapiens). The following applies: at 1 µM.
For test [16], the target named is T3, Serine/threonine-protein kinase Sgk3 (Homo sapiens) (UniProt Q96BR1).
T3 sequence (whole entry): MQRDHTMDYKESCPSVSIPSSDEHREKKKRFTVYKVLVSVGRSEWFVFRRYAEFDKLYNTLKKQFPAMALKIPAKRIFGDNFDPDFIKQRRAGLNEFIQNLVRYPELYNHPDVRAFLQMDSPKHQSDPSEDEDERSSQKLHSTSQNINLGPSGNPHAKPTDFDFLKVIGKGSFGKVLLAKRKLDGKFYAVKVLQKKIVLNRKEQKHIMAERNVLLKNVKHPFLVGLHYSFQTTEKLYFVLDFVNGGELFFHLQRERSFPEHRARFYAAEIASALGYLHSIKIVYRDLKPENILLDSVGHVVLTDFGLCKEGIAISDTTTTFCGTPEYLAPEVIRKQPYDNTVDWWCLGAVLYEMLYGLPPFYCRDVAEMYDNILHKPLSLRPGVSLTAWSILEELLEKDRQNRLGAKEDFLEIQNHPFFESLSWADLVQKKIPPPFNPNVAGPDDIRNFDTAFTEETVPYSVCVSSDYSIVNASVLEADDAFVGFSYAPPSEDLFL
Particulars: at 0.1 µM.

The target of test [17] is T3, Serine/threonine-protein kinase Sgk3 (Homo sapiens). The following applies: at 1 µM.
In test [18] the target is 5'-AMP-activated protein kinase catalytic subunit alpha-1 (Homo sapiens) (UniProt Q13131). Particulars: at 0.1 µM.
The target is the same in test [19]. Particulars: at 1 µM.
Test [20] concerns the target 5'-AMP-activated protein kinase catalytic subunit alpha-2 (Homo sapiens) (UniProt P54646). Particulars: at 0.1 µM.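 Further: mean inhibition measured on the AMPK complex of alpha2, beta1 and gamma1 subunits.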

Sequence of Ribosomal protein S6 kinase alpha-6 (Homo sapiens) (Q9UK32 whole entry): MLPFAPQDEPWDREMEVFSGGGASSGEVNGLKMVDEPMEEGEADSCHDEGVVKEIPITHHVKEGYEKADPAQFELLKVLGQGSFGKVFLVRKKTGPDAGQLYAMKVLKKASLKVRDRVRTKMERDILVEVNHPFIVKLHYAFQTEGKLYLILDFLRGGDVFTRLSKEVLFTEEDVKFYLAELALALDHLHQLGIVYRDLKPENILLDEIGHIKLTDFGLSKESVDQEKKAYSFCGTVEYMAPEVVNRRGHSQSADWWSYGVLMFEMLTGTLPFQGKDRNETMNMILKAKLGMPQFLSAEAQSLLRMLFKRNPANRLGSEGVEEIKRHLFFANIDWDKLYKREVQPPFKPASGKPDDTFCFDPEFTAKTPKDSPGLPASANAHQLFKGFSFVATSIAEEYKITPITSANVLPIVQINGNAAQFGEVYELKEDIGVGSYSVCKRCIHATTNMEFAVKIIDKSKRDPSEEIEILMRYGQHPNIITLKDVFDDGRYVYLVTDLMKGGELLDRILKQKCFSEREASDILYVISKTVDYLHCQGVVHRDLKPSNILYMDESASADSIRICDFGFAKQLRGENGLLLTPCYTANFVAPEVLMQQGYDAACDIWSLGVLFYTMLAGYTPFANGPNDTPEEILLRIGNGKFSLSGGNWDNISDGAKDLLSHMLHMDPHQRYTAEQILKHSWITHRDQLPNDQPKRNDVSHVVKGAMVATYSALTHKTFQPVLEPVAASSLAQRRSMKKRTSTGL
Sequence of Ribosomal protein S6 kinase alpha-1 (Homo sapiens) (Q15418 whole entry): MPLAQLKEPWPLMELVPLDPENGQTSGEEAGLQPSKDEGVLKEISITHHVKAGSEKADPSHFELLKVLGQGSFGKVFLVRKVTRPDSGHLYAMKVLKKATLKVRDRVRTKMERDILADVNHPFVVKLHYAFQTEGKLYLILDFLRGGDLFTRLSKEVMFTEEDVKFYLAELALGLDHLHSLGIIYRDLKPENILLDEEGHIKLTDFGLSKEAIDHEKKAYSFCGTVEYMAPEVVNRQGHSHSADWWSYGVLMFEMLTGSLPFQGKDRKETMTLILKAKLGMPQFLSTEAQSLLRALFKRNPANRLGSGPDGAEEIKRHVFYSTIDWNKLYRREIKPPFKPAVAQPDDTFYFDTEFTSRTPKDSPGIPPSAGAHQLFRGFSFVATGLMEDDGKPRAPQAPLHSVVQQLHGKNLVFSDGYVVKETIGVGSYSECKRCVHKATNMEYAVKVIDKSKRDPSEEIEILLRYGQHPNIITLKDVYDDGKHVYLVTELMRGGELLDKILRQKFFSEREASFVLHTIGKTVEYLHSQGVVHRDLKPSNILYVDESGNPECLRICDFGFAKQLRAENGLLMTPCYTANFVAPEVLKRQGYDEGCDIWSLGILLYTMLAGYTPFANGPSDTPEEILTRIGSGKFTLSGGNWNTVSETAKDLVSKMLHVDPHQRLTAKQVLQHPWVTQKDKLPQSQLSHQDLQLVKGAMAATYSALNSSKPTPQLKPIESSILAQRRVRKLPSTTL
Sequence of Rho-associated protein kinase 1 (Homo sapiens) (Q13464 2-1354 limits assumed): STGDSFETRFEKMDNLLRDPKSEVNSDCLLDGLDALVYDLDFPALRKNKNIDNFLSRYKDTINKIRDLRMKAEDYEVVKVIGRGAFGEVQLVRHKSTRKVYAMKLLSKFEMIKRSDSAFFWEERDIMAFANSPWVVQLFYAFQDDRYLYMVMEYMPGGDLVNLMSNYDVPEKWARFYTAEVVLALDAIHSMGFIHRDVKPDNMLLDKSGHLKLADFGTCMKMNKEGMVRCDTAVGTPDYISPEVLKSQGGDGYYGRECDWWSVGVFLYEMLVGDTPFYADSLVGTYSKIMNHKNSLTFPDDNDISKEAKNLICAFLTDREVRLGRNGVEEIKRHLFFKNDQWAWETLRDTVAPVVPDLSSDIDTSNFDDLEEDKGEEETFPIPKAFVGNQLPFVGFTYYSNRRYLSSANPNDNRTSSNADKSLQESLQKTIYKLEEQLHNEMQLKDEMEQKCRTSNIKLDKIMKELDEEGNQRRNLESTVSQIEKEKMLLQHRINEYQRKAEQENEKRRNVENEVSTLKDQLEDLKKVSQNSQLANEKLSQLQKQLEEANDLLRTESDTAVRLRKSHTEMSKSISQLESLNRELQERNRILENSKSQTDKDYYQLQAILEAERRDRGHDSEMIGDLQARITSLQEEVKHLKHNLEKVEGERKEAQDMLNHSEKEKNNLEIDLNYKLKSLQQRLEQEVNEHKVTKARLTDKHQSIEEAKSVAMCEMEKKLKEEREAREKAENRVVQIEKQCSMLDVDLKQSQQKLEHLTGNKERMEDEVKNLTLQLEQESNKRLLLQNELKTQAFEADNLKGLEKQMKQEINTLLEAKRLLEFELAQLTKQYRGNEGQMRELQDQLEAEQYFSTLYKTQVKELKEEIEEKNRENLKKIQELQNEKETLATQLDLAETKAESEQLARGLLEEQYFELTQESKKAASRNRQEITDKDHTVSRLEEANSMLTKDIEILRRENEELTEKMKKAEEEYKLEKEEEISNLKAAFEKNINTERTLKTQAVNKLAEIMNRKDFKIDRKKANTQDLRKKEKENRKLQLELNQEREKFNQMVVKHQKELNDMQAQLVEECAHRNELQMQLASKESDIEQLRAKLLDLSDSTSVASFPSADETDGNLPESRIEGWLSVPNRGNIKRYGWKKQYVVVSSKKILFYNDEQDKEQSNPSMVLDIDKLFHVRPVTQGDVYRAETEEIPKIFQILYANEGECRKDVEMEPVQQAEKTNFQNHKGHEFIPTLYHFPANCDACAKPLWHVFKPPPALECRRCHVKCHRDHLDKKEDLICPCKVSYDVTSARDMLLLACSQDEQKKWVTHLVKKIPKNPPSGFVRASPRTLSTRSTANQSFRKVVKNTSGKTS
Sequence of Ribosomal protein S6 kinase alpha-2 (Homo sapiens) (Q15349 whole entry): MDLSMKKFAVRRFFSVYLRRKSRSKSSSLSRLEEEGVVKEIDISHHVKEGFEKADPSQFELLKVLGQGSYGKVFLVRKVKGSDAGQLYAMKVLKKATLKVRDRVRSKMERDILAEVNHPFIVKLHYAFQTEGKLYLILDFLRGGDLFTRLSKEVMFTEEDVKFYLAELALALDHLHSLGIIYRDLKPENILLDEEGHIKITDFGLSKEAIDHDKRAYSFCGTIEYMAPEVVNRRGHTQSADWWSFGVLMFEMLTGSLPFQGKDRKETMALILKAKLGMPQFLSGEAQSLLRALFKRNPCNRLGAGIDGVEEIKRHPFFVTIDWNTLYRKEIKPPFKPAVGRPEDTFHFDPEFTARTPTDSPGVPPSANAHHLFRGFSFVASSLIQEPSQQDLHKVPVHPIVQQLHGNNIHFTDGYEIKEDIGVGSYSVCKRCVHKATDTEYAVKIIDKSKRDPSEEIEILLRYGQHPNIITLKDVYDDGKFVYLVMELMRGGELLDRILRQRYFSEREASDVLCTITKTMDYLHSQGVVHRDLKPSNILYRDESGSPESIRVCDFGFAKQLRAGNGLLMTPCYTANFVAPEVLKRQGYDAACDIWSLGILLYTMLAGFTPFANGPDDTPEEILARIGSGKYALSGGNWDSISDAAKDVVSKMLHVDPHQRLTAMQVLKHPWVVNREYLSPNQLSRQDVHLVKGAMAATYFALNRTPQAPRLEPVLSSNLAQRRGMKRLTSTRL
Sequence of Ribosomal protein S6 kinase alpha-3 (Homo sapiens) (P51812 whole entry): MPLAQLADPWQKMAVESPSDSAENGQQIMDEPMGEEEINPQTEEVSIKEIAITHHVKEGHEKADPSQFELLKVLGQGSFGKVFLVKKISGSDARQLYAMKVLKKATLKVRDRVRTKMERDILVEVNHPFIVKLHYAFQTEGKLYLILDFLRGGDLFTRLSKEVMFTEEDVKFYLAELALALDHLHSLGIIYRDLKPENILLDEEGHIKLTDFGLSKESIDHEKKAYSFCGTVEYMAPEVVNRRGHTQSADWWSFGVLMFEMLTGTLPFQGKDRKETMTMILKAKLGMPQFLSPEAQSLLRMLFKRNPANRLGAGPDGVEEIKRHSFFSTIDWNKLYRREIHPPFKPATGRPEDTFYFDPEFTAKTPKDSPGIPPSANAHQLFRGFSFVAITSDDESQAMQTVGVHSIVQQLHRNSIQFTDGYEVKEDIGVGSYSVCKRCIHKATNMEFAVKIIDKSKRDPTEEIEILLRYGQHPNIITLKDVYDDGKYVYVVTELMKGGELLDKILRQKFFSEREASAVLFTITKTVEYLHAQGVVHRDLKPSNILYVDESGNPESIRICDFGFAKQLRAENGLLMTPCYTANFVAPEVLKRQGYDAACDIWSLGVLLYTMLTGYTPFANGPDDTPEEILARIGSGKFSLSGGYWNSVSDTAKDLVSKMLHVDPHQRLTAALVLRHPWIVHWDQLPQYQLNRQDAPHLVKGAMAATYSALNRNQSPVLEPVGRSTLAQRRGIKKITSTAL
Sequence of 5'-AMP-activated protein kinase catalytic subunit alpha-2 (Homo sapiens) (P54646 whole entry, looked up): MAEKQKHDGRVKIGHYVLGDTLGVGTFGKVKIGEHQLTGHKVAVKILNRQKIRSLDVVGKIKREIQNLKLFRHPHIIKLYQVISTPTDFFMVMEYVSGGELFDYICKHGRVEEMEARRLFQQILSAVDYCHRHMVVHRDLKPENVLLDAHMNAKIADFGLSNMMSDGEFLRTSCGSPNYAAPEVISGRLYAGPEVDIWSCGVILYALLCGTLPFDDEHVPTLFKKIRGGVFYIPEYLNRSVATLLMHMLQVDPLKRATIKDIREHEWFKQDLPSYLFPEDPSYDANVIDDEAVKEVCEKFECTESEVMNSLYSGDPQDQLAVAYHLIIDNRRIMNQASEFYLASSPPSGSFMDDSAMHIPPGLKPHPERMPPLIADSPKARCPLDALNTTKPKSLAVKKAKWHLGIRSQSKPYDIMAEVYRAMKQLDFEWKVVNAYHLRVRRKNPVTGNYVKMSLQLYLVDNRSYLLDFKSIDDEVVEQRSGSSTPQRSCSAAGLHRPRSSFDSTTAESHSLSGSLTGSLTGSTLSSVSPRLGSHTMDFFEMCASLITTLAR

For `NS(=O)(=O)c1ccc(N/N=C2\C(=O)Nc3ccc(C(=O)NCCc4c[nH]cn4)cc32)cc1`, the inhibition (usually the drop in the measured response relative to a control, in per cent) in test [1] worked out at 7.56%; in test [2] it was 3%; in test [3], 12.4%; in test [4] it was 3.37%; in [5], 12%; in [6], 2.21%. Also, the inhibition in test [7] was 11.9%; in test [8], 5.36%; in [9], 23.5%; in test [10], 4.08%; in test [11], 22.2%; in [12] it was 4.44%. The inhibition was 14.1% in test [13]; 4.28% in test [14]; 5.53% in test [15]; 3.07% in [16]; 4.22% in [17]; 57.3% in test [18]. For the same compound, the inhibition in test [19] came to 86.6%; in [20] it was 23.9%.

In the case of `COc1ccc(-c2coc3ncnc(N)c23)cc1`, the inhibition was 3.53% in test [1]; 3.52% in [2]; 1.94% in [3]; 1.72% in [4]; 0.94% in [5]; 1.05% in test [6]. Also, the inhibition in test [7] was 1.66%; in [8] it was 2.4%; in test [9] it was 2.21%; in test [10] it was 1.93%; in test [11], 2.17%; in test [12], 2.68%. Besides, the inhibition in test [13] was 1.67%; in test [14] it was -1.21%; in test [15] it was -0.41%; in test [16], 2.69%; in [17], 2.97%; in test [18], 2.92%. For the same compound, the inhibition in test [19] came out at 3.4%; in [20] it was 4.54%.

For the compound `CCn1c(-c2nonc2N)nc2ccncc21`, the inhibition in test [1] was 1.28%; in test [2], 0.14%; in test [3], 0.99%; in test [4] it was 0.57%; in test [5] it was 0.69%; in [6] it was 0.32%. The inhibition in [7] is 0.16%; in test [8] it was -0.05%; in test [9], 1.68%; in [10], 1.33%; in test [11] it was 1.11%; in test [12], 0.13%. In addition, the inhibition in test [13] was 1.04%; in test [14], 2.07%; in test [15], -2.06%; in [16] it was 0.78%; in test [17] it was 0.08%; in test [18], 2.35%. The inhibition is 0.79% in test [19] and -1.16% in [20].

For `N#Cc1c(NC(=O)c2cccc3ccccc23)sc2c1CCCC2`, the inhibition in [1] turned out to be 2.34%; in test [2], 1.81%; in test [3], 1.22%; in test [4], 1.91%; in test [5], 0.22%; in test [6] it was 1.01%. In addition, the inhibition in test [7] is 0.5%; in test [8] it was 2.55%; in [9] it was 2.14%; in [10] it was 1.14%; in test [11] it was 1.27%; in test [12] it was 3.76%. In addition, the inhibition in test [13] was 0.45%; in test [14], 1.09%; in [15] it was 1.34%; in test [16], 1.65%; in test [17], 2.42%; in [18], 1.14%. Moreover, the inhibition is 2.66% in test [19] and 3.83% in test [20].

On to `COc1cc2ncn(-c3cc(OCc4ccccc4Cl)c(C(N)=O)s3)c2cc1OC`, for which the inhibition is 0.6% in test [1]; -0.16% in test [2]; 2.11% in test [3]; 0.91% in test [4]; 3.5% in [5]; 0.95% in [6]. Moreover, the inhibition in [7] amounted to 7.69%; in test [8], 1.46%; in test [9], 8.47%; in [10], 2.26%; in test [11], 17.2%; in test [12] it was 0.97%. The inhibition turned out to be 1.67% in test [13]; 0.56% in test [14]; 0.22% in [15]; 2.12% in test [16]; 0.41% in test [17]; 1.36% in test [18]. The inhibition in test [19] was determined as 10.7%; in [20] it was 4.07%.

On to `CCn1c(-c2nonc2N)nc2c(C#CC(C)(C)O)nc(OC[C@@H](N)c3ccccc3)cc21`, for which the inhibition is 37% in [1]; 7.79% in [2]; 45.9% in [3]; 2.16% in [4]; 21.4% in test [5]; 3.04% in test [6]. Moreover, the inhibition in test [7] was 26.8%; in [8] it was 0.98%; in test [9], 12.9%; in test [10] it was 2.62%; in test [11], 17.5%; in test [12] it was 0.38%. Further, the inhibition in test [13] was determined as 3.01%; in test [14] it was 2.41%; in test [15] it was 10.3%; in [16] it was 43.1%; in test [17], 60.4%; in [18] it was 26.6%. Moreover, the inhibition turned out to be 66.9% in [19] and 4.59% in test [20].
